The record followed here is the supplement of paper PMC10105736.

Unmarked numbers belong to inactive results.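 How the source made its calls: active = MAPPIT score above the 99th percentile of random reference set scores in the same batch; inactive = at or below it.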

What all share (assay): MAPPIT interaction score (arbitrary units); higher = stronger binary interaction signal, active = hit call of the paper
One test addresses Prp3. As to conditions: MAPPIT configuration: N-N.
The target in another test is Prosalpha2. As to conditions: pair source set: Lit-BM-16.
The next test has as its target Prosalpha4. Particulars: MAPPIT configuration: N-N; pair source set: Lit-BM-16.
Another test has as its target Prosbeta7. As to conditions: pair source set: Lit-BM-16.
The target in a further test is Ptp61F. As to conditions: MAPPIT configuration: N-N; pair source set: Lit-BS-16.
Another test addresses Prosbeta2. As to conditions: MAPPIT configuration: N-N; pair source set: Lit-BM-16.
For the next test, the target named is Psi. Particulars: MAPPIT configuration: N-N; pair source set: Lit-BM-16.
For the next test, the target named is PolZ2. Particulars: MAPPIT configuration: N-N; pair source set: Finley_Y2H.
The target of a further test is Pu. Particulars: MAPPIT configuration: N-C; pair source set: screen_4.
In another test the target is REPTOR-BP. As to conditions: MAPPIT configuration: N-N; pair source set: Curagen_high_conf.
The next test has as its target Pgd. Particulars: pair source set: RRS.
The target in a further test is Pten. As to conditions: MAPPIT configuration: N-N; pair source set: DPIM.
Another test has as its target Rpt2. As to conditions: MAPPIT configuration: N-N.
A further test concerns the target Rpt4. Particulars: MAPPIT configuration: N-N; pair source set: Lit-BM-16.
The next test deals with Prosbeta3. Particulars: MAPPIT configuration: N-C; pair source set: Lit-BM-16.
A further test has as its target Pis. Particulars: MAPPIT configuration: N-N; pair source set: DPIM.
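Further: HEK293T cells with Epo stimulation, STAT-responsive firefly luciferase reporter, fold induction versus unstimulated cells divided by the larger fold induction of two negative controls lacking either bait or prey.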

B1: CG4709 (protein)
chain: MEEYEAQLLVVEQALENAADDAQRQDLLALKNNLQELLALTRESGDEAPIDELPQQGDNLDDELQRLKSELNDLEAAGSSQTALDEERQLADLRTKYTAMVGEKCSAPHEHSWGTCYHNALICGVDDEVVMNSEGVLDARLRVLFTNPTHREMLPCSYYLEGECRFDEAKCRFSHGALVTGSSIRKYNPPDFHKLSRSRPVFALLPDRLWHRGRVLCVNFVEQICRVRLDGQDHKERERDFKFEELYPLTTDQDEDDELSSEESNSSMNDNSSDEAESDMDDLEEARRARMVELSLFTFKPTERLGAWEEFTRGIGSKLMEKMGYIHGTGLGSDGRGIVTPVSAQILPQGRSLDACMELREAANGDKDYFSVERKLKRAQRRQRKADEKAYVRESQRVDVFTFLNDSVLGPGESTQQGEQVTKKAKTNELQQHSTKTLNVETVRIADEIRRKQRDMAKVKQSLDRNSGDAQLQKRLQVQMQSHKQELATLQAQERSLSKEQQTRKSKNKMFEF
As for B1, in the test with Prp3 (pair source set: Lit-BM-16), the MAPPIT interaction score is 2.3.

B2: Prosbeta3 (protein)
chain: MSILAYNGGCVVAMRGKDCVAIATDHRFGIQAQTISTDFKKVFHIGPRMFLGLTGLQTDILTVRDRLMFRKNLYETRENREMCPKPFSAMMSSFLYEHRFGPYFIEPVVAGLDPKTMEPFICNMDLIGCPNAPDDFVVAGTCAEQLYGMCETLWKPDLEPDQLFEVIAQSIVNAFDRDAMSGWGATVYIIEKDKITERTLKTRMD
As to B2, the MAPPIT interaction score with Prosalpha2 (MAPPIT configuration: N-N) was 1.33; in the test with Prosalpha4, -0.232; in the test with Prosbeta7 (MAPPIT configuration: N-C), 0.398; with Prosbeta7 (MAPPIT configuration: N-N), 0.197.

B3: Cyp9f2 (protein)
chain: MLWEFFALFAIAAALFYRWASANNDFFKDRGIAYEKPVLYFGNMAGMFLRKRAMFDIVCDLYTKGGSKKFFGIFEQRQPLLMVRDPDLIKQITIKDFDHFINHRNVFATSSDDDPHDMSNLFGSSLFSMRDARWKDMRSTLSPAFTGSKMRQMFQLMNQVAKEAVDCLKQDDSRVQENELDMKDYCTRFTNDVIASTAFGLQVNSFKDRENTFYQMGKKLTTFTFLQSMKFMLFFALKGLNKILKVELFDRKSTQYFVRLVLDAMKYRQEHNIVRPDMINMLMEARGIIQTEKTKASAVREWSDRDIVAQCFVFFFAGFETSAVLMCFTAHELMENQDVQQRLYEEVQQVDQDLEGKELTYEAIMGMKYLDQVVNEVLRKWPAAIAVDRECNKDITFDVDGQKVEVKKGDVIWLPTCGFHRDPKYFENPMKFDPERFSDENKESIQPFTYFPFGLGQRNCIGSRFALLEAKAVIYYLLKDYRFAPAKKSCIPLELITSGFQLSPKGGFWIKLVQRN
Turning to B3, in the test with Ptp61F, the MAPPIT interaction score is -0.452.

B4: Prosbeta4 (protein)
chain: MLNNYNSLAQPMWQNGPAPGEFYNFTGGQTPVQQLPRELTTMGPYGTKHSTASSTTGTSVLGIRYDSGVMLAADTLVSYGSMARYQNIERVFKVNKNILLGGSGDFADIQSIKRNIDQKMIEDQCCDDNIEMKPKSLASWMTRVLYNRRSRMNPLYIDVVVGGVDNEGTPYLANVDLRGRSYEDYVVATGFARHLAVPLVREKKPKDRDFTAVEASELIRTCMEVLYYRDTRNISQYTVGVCSVNGCGVEGPFQVNENWTFAETIKGY
As to B4, the MAPPIT interaction score in the test with Prosbeta2 was 2.07.

B5: snRNP-U1-70K (protein)
chain: MTQYLPPNLLALFAAREPIPFMPPVDKLPHEKKSRGYLGVAKFMADFEDPKDTPLPKTVETRQERLERRRREKAEQVAYKLEREIALWDPTEIKNATEDPFRTLFIARINYDTSESKLRREFEFYGPIKKIVLIHDQESGKPKGYAFIEYEHERDMHAAYKHADGKKIDSKRVLVDVERARTVKGWLPRRLGGGLGGTRRGGNDVNIKHSGREDNERERERYRLEREREDREGPGRGGGSNGLDARPGRGFGAERRRSRSRERRDRERDRGRGAVASNGRSRSRSRERRKRRAGSRERYDEFDRRDRRDRERERDRDREREKKKKRSKSRERESSRERRERKRERRDRERGTGSGGDVKERKPDFRDMDVIKIKEEPVDDGYPTFDYQNATIKREIDDEDEEKYRPPPAHHNMFSVPPPPILGRGNASTNPNPDNGQQSSGDPSWWRQ
B5: the MAPPIT interaction score in the test with Psi is 0.25.

B6: rtp (protein)
chain: MAMDDYDDDMSSVGVTTARIENQHQQHPHQQGQHGHHQQGQGQSQYSAGAVKVGGWRYEDASRYIGEWNQRGQKHGIGHLQFADGTRYDGQFQEGLSQGVGCLWFADGAKYEGEFHQGWFHGNGIFWRADGMKYEGEFRGGKIWGLGLLTFQDFTHGFPRNEGFFQDCRFMRRRRCPEVVQRAQKCALMARSQCEHPY
As for B6, the MAPPIT interaction score with PolZ2 was 0.217.

B7: Pu (protein)
chain: MSFTRQLSEMSASELNDAIDDTNFPQAHILSRGRNNSVCSTSSTSGTSSLADRQQNQAEEATAIAGTPVEEVAPAPALVPLAGNQRPRLILKTNGSSPDSDGTQPKTPLTPRTSTTPGHEKCTFHHDLELDHKPPTREALLPDMARSYRLLLGGLGENPDRQGLIKTPERAAKAMLYFTKGYDQSLEDVLNGAVFDEDHDEMVVVKDIEMFSMCEHHLVPFYGKVSIGYLPCNKILGLSKLARIVEIFSRRLQVQERLTKQIAVAVTQAVQPAGVAVVVEGVHMCMVMRGVQKINSKTVTSTMLGVFRDDPKTREEFLNLVNSK
On to B7, for which the MAPPIT interaction score with Pu was 5.06 (active).

B8: REPTOR (protein)
chain: MTENQLYPMSSEFFDTGSNSSSNTLKYDLYSLGSTVVGAALPTLTINTGYGSSSSNNNNTNNNNNNSSSHSSSSNCSTSTTNTCNVMLSTTAITIPRSSNHNQIHHHPYQQSDLQTPRHHPSPLHTLPSMTHQQNQLQQQQQQQHHNQQQQLQQSHLALGELSDFGLDALDAASLSPTLLQDVSLSAVSPLSTTLYNGNTSGAGSSNGIGSGSGGYFTPDMSHSLSLNVVSEQVLLQEATTPNELLYEMTPNSNAMWSDISSAIIHTKHEPFSLDDDYIFPNDKAEIQAADLSDLNGGDFLDVIGNIEDFLPQTAVTQSVNFLLSPQAQGQDALVAPPMELLQQQQQNHQQLQVGSLPQLQTLLTLSQQQQSNSSSTSPYEIYHSTPQKPQQQQLSASFSPGSQASQSPLTPPPPPHANRPQYQMVKSRNMQELIKKGFPMSSPPERSILSQSAALSPGGSSGFGSSASGNSTTTSNQTSGSAVRKSFGYQSAVENSQLSRLSSSAPTHLGLEHIWMRREPRQHLLSTGSLAEAESFSSLSTGSVLSPDGIDFSQDDEDDNSSENSDNYDDCSSDNGLSEDEDETRTSTPNHLSSSKGKERFFWQYNVQAKGPKGKRLVFQSKLEDPHVLNEVTDPVFSPTCSVRGIKVYKHSGKARKGDGNDLTPNARKLHNIGKELDKLSRTINDMTPVSELPFNVRPKSRKEKNKLASRACRLKKKAQHEANKIKLFGLEIEHSEFNVKAVEISYNPSIFVL
As to B8, the MAPPIT interaction score with REPTOR-BP is 0.721.

B9: up (protein)
chain: MSDDEEYTSSEEEEVVEETREETKPPQTPAEGEGDPEFIKRQDQKRSDLDDQLKEYITEWRKQRSKEEDELKKLKEKQAKRKVTRAEEEQKMAQRKKEEEERRVREAEEKKQREIEEKRMRLEEAEKKRQAMLQAMKDKDKKGPNFTIAKKDAGVLGLSSAAMERNKTKEQLEEEKKISLSFRIKPLAIEGFGEAKLREKAQELWELIVKLETEKYDLEERQKRQDYDLKELKERQKQQLRHKALKKGLDPEALTGKYPPKIQVASKYERRVDTRSYDDKKKLFEGGWDEISKDSNEKIWNEKKEQYTGRQKSKLPKWFGERPGKKAGEPETPEGEEDAKADEDIVEDDEEVEEEVVEEEDEEAEEDEEEEEEEEEEEEEEEEEEEEEEEEEEEEEE
B9: the MAPPIT interaction score is 1.18 with Pgd (MAPPIT configuration: N-C) and 0.149 with Pgd (MAPPIT configuration: N-N).

B10: mTerf3 (protein)
chain: MFCSALRNILRNSQNAAKNATITSQIRNLRGQQSVHHEVEVLTSPGITTKQNDKKTEPAECEGSKEVALDFRNREAHVPSFNLAAYVNNSSTLQQFLSLGVDLHSIERRKGLGDFVLKLDFEKNVKPYITFLVDQGVSPDDFGRMFTKNPLLFKEDLDDLQTRVNYLKSKRFSDEARQRILTQNPYWLMFSTRRVDRRLGYFQKEFKLSGHDLRLLATREPNAITYNMEHLRKSVFTLKEEMGFNAKELSDLVVRKPRLLMIPPDDLVERFSYIHQDMGLPHAQIVQCPELLASREFRLRERHEFLKLLGRAQYDPQKDLYISPKTIVEGNNFYFVRNVAKSDLETFDLFLKTR
Take B10: in the test with Pten, the MAPPIT interaction score is -0.325.

B11: Rpt6 (protein)
chain: MTVTNRMEIESAYHKGEGFRSYYIQKIEELQLVVAEKHQNLRRLQAQRNELNAKVRMLREELQLLQEQGSYVGEVVKPMDKKKVLVKVHPEGKFVVDLDKNIDINDVTPNCRVALRNESYTLHKILPNKVDPLVSLMMVEKVPDSTYEMVGGLDKQIKEIKEVIELPVKHPELFDALGIAQPKGVLLYGPPGTGKTLLARAVAHHTECTFIRVSGSELVQKFIGEGSRMVRELFVMAREHAPSIIFMDEIDSIGSSRIESGSGGDSEVQRTMLELLNQLDGFEATKNIKVIMATNRIDILDPALLRPGRIDRKIEFPPPNEEARLDILKIHSRKMNLTRGINLRKIAELMPGASGAEVKGVCTEAGMYALRERRVHVTQEDFEMAVAKVMQKDSEKNMSIKKLWK
Take B11: the MAPPIT interaction score with Prosalpha2 (MAPPIT configuration: N-C) was 1.08; in the test with Prosalpha2 (MAPPIT configuration: N-N) it was 1.52; with Rpt2 (pair source set: Finley_Y2H) it was 2.59; in the test with Rpt2 (pair source set: Lit-BM-16) it was 2.59; in the test with Rpt4, -0.794.

B12: Prosalpha4 (protein)
chain: MSSRYDRAVTIFSPDGHLLQVEYAQEAVRKGSTAVGVRGANCVVLGVEKKSVAQLQEDRKVRKICMLDNHVVMAFAGLTADARIMINRAQVECQSHRLNVEDPVTLEYITRFIAQLKQKYTQSNGRRPFGISCLIGGFDADGSAHLFQTEPSGIFYEYKANATGRSAKVVREFFEKSYREEEVANEHGAVKLAIRALLEVAQSGQNNLEVAIMENGKPLKMLDTDVITDYVKIIEKEKEEELEKKKQKK
Regarding B12, in the test with Prosbeta3, the MAPPIT interaction score is 1.51.

B13: CG7601 (protein)
chain: MKVQDMDKCAPSSDWNVLYWVLGTVLMPVALPLAIINIWQRFQAQKFRNQLPGKVVLITGASSGLGESLAHVFYRAGCRVILAARRTQELERVKKDLLALDVDPAYPPTVLPLDLAELNSIPEFVTRVLAVYNQVDILINNGGISVRADVASTAVDVDLKVMVVNYFGSVALTKALLPSMVKRGSGHICFISSVQGKFAIPQRAAYSASKHAMQAFADSLRAEVANKNINVSCVSPGYIRTQLSLNALTGSGSSYGKVDETTAKGMSPDKLAERILQCILRKEPDIIVSDVQAKIAYYLRHLCPSLYFWIMAKRAVKLENAEKKST
In the case of B13, in the test with Pis, the MAPPIT interaction score is 0.037.

B14: Mettl14 (protein)
chain: MSDVLKSSQERSRKRRLLLAQTLGLSSVDDLKKALGNAEDINSSRQLNSGGQREEEDGGASSSKKTPNEIIYRDSSTFLKGTQSSNPHNDYCQHFVDTGQRPQNFIRDVGLADRFEEYPKLRELIKLKDKLIQDTASAPMYLKADLKSLDVKTLGAKFDVILIEPPLEEYARAAPSVATVGGAPRVFWNWDDILNLDVGEIAAHRSFVFLWCGSSEGLDMGRNCLKKWGFRRCEDICWIRTNINKPGHSKQLEPKAVFQRTKEHCLMGIKGTVRRSTDGDFIHANVDIDLIISEEEEFGSFEKPIEIFHIIEHFCLGRRRLHLFGRDSSIRPGWLTVGPELTNSNFNSELYQTYFAEAPATGCTSRIELLRPKSPPPNSKVLRGRGRGFPRGRGRPR
As to B14, the MAPPIT interaction score with Prp3 (pair source set: Curagen_high_conf) was 1.8.
